Source: PubChem (several laboratories)
Only some compounds are listed: those with a hit (about 3.3% of all), similar ones and a draw of the others.
ERa coact inh = ERα–SRC-1 coactivator interaction inhibitors, primary screen, biochemical, TR-FRET, ERα LBD, estradiol-bound. Estrogen receptor (Homo sapiens), P03372. TR-FRET ER-alpha LBD / SRC-1 peptide. inhibition, % at 25.6 µM. 86,000 compounds, 1.7% hits; in the data active means inhibition above about 50%
Smad3 FoxH1 inh = Smad3/FoxH1 peptide binding inhibitors, primary screen, biochemical, TR-FRET; Mothers against decapentaplegic homolog 3 (Homo sapiens), P84022; TR-FRET Smad3/Dy647-FoxH1 peptide binding, europium anti-His; inhibition, % at 25 µM; 88,000 compounds, 0.29% hits; AID 630, 2007;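 active means compounds that reduce the energy-transfer binding signal between the protein and its labelled peptide by more than half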
Target sequence (P84022 whole entry, looked up): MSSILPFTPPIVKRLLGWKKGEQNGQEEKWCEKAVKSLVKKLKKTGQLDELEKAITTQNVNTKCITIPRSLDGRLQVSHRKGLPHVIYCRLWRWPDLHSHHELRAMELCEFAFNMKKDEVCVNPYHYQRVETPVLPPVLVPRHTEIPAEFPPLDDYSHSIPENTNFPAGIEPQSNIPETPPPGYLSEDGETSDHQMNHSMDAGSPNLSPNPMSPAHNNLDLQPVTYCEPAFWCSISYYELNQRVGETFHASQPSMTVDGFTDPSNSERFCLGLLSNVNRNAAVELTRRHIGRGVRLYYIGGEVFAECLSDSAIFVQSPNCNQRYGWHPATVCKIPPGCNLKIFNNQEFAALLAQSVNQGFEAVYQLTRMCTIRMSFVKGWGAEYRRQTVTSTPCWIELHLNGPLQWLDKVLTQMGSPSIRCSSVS
ERb coact inh = inhibitors of ERβ-SRC1 coactivator interaction, primary screen, biochemical, TR-FRET, ERβ LBD, SRC-1 peptide. 86,000 compounds, 1.3% hits. inhibition, % at 25.6 µM. TR-FRET ER-beta LBD / SRC1-Cy5 peptide binding; receptor agonist-loaded with 1 µM estradiol. Estrogen receptor beta (Homo sapiens), Q92731;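 active means compounds whose percent inhibition of the receptor-coactivator binding signal exceeds about 50% in the single-dose screen, limit read from the data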
ERa coact pot = enhancers of ERα–SRC-1 coactivator binding, primary screen, biochemical, TR-FRET, ERα LBD, low estradiol | Estrogen receptor (Homo sapiens), P03372 | TR-FRET ERalpha-LBD/SRC-Cy5 coactivator binding, 2 h; 100 = basal binding, no effect | coactivator binding (% of control), % at 25.6 µM | 86,000 compounds, 1.3% hits | AID 639, 2007; in the data active means activity above about 200%;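 further: binding measured in presence of low estradiol as agonist stimulus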
FAK blocker = FAK kinase inhibitors, primary screen, biochemical; Focal adhesion kinase 1 (Homo sapiens), Q05397; AID 727, 2007; biochemical FAK kinase activity assay; 97,000 compounds, 0.84% hits; inhibition, %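 (tested at 7 µM)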; in the data active means inhibition above about 19%
Hits are given with their value; [ ] = dose if it differs, or a comment.

Screening CCC(=O)Nc1ccc2nc(C)n(CC(=O)Nc3ccccc3)c(=O)c2c1 returned ERa coact inh inactive, Smad3 FoxH1 inh inactive, ERb coact inh inactive, ERa coact pot inactive and FAK blocker inactive.
Screening O=C(Nc1ccc2nc(-c3ccco3)c(-c3ccco3)nc2c1)NC1CC1 returned ERa coact inh 99.5[fluorescence artefact?], Smad3 FoxH1 inh inactive, ERb coact inh 108.9[fluorescence artefact?], ERa coact pot inactive and FAK blocker 91.7.
For Cn1c(=O)[nH]c(=O)c2c1nc(CN1CCN(c3ccc(F)cc3)CC1)n2CCc1ccccc1 the results were ERa coact inh inactive, Smad3 FoxH1 inh inactive, ERb coact inh inactive, ERa coact pot 399[fluorescence artefact?] and FAK blocker inactive.
For COc1ccccc1OCC(=O)c1[nH]c(C)c(C(C)=O)c1C the results were ERa coact inh 69[fluorescence artefact?], Smad3 FoxH1 inh inactive, ERb coact inh 74[fluorescence artefact?], ERa coact pot inactive and FAK blocker inactive.
For COc1ccc2c(c1)CC/C(=C\c1ccc(OC)c(Cn3nc(C)cc3C)c1)C2=O the results were ERa coact inh 51.7, Smad3 FoxH1 inh inactive, ERb coact inh inactive, ERa coact pot inactive and FAK blocker inactive.
Screening COc1ccc(OC)c(NC(=O)CN2C(=O)c3ccccc3S2(=O)=O)c1 returned ERa coact inh inactive, Smad3 FoxH1 inh inactive, ERb coact inh inactive and ERa coact pot inactive.
Screening N[C@@H](CNO)C(=O)O returned Smad3 FoxH1 inh inactive.
`NC(N)=N/N=C/c1ccc(O)c(C(=O)O)c1` gave Smad3 FoxH1 inh inactive.
For COc1cc(-c2nn3c(-c4ccccc4)nnc3s2)cc(OC)c1OC the results were ERa coact inh inactive, Smad3 FoxH1 inh inactive, ERb coact inh inactive, ERa coact pot inactive and FAK blocker inactive.
`N/C(Cc1ccc([N+](=O)[O-])cc1)=N\OC(=O)c1ccc2ccccc2c1` gave ERa coact inh 50.2, Smad3 FoxH1 inh inactive, ERb coact inh inactive, ERa coact pot inactive and FAK blocker inactive.
Cc1ccc(C2C(C#N)=C(N)Oc3c2sc2ccccc32)o1 (stereo not given) was read as ERa coact inh 69.8[fluorescence artefact?], Smad3 FoxH1 inh inactive, ERb coact inh 69.8[fluorescence artefact?], ERa coact pot inactive and FAK blocker inactive.
For COc1ccc(-c2cc([C@H](O)[C@@H]3CCCCN3)c3ccccc3n2)cc1 the results were Smad3 FoxH1 inh inactive.
Screening N#CC(C(=O)Nc1ccccc1)=C1CCCCC1 returned ERa coact inh inactive, Smad3 FoxH1 inh inactive, ERb coact inh 74.1 and ERa coact pot inactive.
`CSc1nc(N2CCN(CCO)CC2)c2sc3nc(-c4ccco4)c4c(c3c2n1)CCC4` gave ERa coact inh 57.2, Smad3 FoxH1 inh inactive, ERb coact inh inactive and ERa coact pot inactive.
For COc1cccc2c1C(=O)c1c(O)c3c(c(O)c1C2=O)C[C@@](O)(C(=O)CO)C[C@H]3O[C@H]1C[C@@H](N)[C@H](O)[C@@H](C)O1.[W] the results were Smad3 FoxH1 inh inactive.
`COc1cc(NS(=O)(=O)c2ccc(N/C=C(\C#N)c3nc4cc(Cl)ccc4o3)cc2)nc(OC)n1` gave FAK blocker inactive.
O=C(O)C(Cc1cccs1)C(=O)O was read as Smad3 FoxH1 inh inactive.
For Cc1cc(C)c2cc(C#N)c(N3CCCN(S(=O)(=O)c4ccccc4)CC3)nc2c1 the results were ERa coact inh inactive, Smad3 FoxH1 inh inactive, ERb coact inh inactive, ERa coact pot 262[fluorescence artefact?] and FAK blocker inactive.
CCOC(=O)c1c(C)[nH]c(C)c1C(=O)COC(=O)CCOc1ccccc1OC was read as ERa coact inh inactive, Smad3 FoxH1 inh inactive, ERb coact inh 58, ERa coact pot inactive and FAK blocker inactive.
Cc1cccc(NC(=O)c2sc3nc(-c4ccccc4)cn3c2C)n1 was read as ERa coact inh inactive, Smad3 FoxH1 inh inactive, ERb coact inh inactive, ERa coact pot inactive and FAK blocker inactive.
For CCCc1cc(=O)[nH]c(/N=C(/NC(=O)c2ccccc2)Nc2ccc3c(c2)OCCO3)n1 the results were ERa coact inh inactive, Smad3 FoxH1 inh inactive, ERb coact inh inactive, ERa coact pot inactive and FAK blocker inactive.
N#C[C@H](C(=O)O)C(c1c(Cl)cccc1Cl)[C@H](C#N)C(=O)O was read as Smad3 FoxH1 inh inactive.
`O=C1c2ccccc2-c2onc3c(Oc4ccccc4)cc(O)c1c23` gave ERa coact inh 73.8[fluorescence artefact?], Smad3 FoxH1 inh inactive, ERb coact inh 70.7[fluorescence artefact?], ERa coact pot inactive and FAK blocker inactive.
